Assay outcomes as filed in PubChem.
Calb FLC: C. albicans growth modulation with fluconazole. C. albicans CaCi-2 (fluconazole-resistant clinical isolate) + fluconazole, Alamar Blue growth, 48 h. growth inhibition, % (concentration not given with the values). hit rate 0.57% among 300,000. AID 1979;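 active = growth inhibition above about 58% in most replicates, limit read from the data, passing the limit was not always enough; inconclusive = exactly half the replicates above a set limit; inactive = most replicates below a set limit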;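 note: all wells also contain fluconazole at 8 µg/ml as a sub-toxic cotreatment; 0% = median of DMSO wells and 100% = median of geldanamycin control wells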
Beta cell apopt: blocks beta cell apoptosis; INS-1E cytokine-induced death, ATP luminescence, 48 h; percent of positive-control rescue, neutral wells zero; protection from apoptosis, % (test concentration not listed); hit rate 0.8% among 300,000;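 active = Every replicate reaches about 75%, or at least half do and their mean reaches it too, limit read from the data; inconclusive = At least half of replicates reach the limit but their mean does not; inactive = Under half of replicates reach the limit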;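 note: 0% = cytokine-treated negative control wells and 100% = positive control rescue; higher means more ATP so stronger rescue from cytokine killing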
Mdm2 MdmX PPI: inhibitors of human Mdm2/MdmX interaction | O15151+Q00987 | SaOS-2 split-luciferase Mdm2/MdmX complementation, luminescence | inhibition, % at 8 µM | hit rate 3% among 330,000 | AID 485346;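 active = inhibition of at least 50% at 8 µM in the primary screen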
MPTP block: permeability transition pore inhibition; isolated mouse mitochondria, Ca2+ swelling absorbance, 30 min; inhibition, % at 10 µM; hit rate 1.4% among 360,000; AID 602449;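 active = inhibition of 50% or more, scaled per plate between neutral and stimulator controls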;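 note: 0% = DMSO wells given calcium and 100% = 1 mM EGTA wells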
CSC inhib: blocks cancer stem cells. inhibition, % at 7.5 µM. hit rate 1.1% among 300,000. cancer stem cell-like cells viability, luminescence. AID 2717; in the data active = inhibition above about 75%; inconclusive = no clear call, values can overlap the other calls; tested in HMLE shEcad cells
* = called active by the depositor; ? = inconclusive; . = not tested or not shown. The list is not random: actives were taken first. Their share in the collection is about 4.8%.

SMILES	Calb FLC	Beta cell apopt	Mdm2 MdmX PPI	MPTP block	CSC inhib
O=c1c2[nH]c3ccccc3c2ncn1CCC1=CCCCC1	8	-3	-25	1	11
Cc1cccc(-n2c(SCc3cc(=O)n4ccsc4n3)nc3ccccc32)c1	114*	2	-21	1	.
O=C(CN1C(=O)C2C3CC(C(Br)C3Br)C2C1=O)N1CCN(Cc2ccccc2)CC1 (stereo unspecified)	-10	2	3	2	9
CC1(C(=O)NS(=O)(=O)c2cccc(C#N)c2)CCN1C(=O)c1ccc(C2CCCCC2)cc1 (stereo unspecified)	.	.	.	0	.
Cc1ccc(-c2nc3c(c(=O)c4ccccc4n3C)c(=O)n2-c2ccc(F)cc2)cc1	12	4	14	5	-4
COc1ccc(NC(=O)C2(C)CCN2Cc2ccc(OC)c3ccccc23)cc1OC (stereo unspecified)	.	.	.	-1	.
CN1CCN(c2ccc(C(=O)c3ccccc3)cc2[N+](=O)[O-])CC1	10	-6	10	2	83*
O=C(CON=C1c2ccccc2-c2ccccc21)NC12CC3CC(CC(C3)C1)C2	-12	-9	26	7	179*
CC(C)(C)NC(=O)C(c1ccc(C#N)cc1)n1c(=O)c(-c2ccco2)nc2ccccc21 (stereo unspecified)	.	.	.	-2	.
CN(C(=O)COC(=O)c1ccccc1OCc1ccc(Cl)cc1)c1c(N)n(Cc2ccccc2)c(=O)[nH]c1=O	0	9	28	1	-5
O=C(Nc1nnc(CC2=CCCCC2)s1)c1cccs1	-5	3	-22	-2	-1
COCCNC(=O)C(c1ccc(C)o1)N(CCOC)C(=O)Cn1nnc2ccccc21 (stereo unspecified)	82*	-5	9	1	5
O=Nc1c(O)n(Cc2ccc(Cl)c(Cl)c2)c2ccccc12	79*	11	49	21	84*
O=C(Cc1cccs1)N/N=C\c1ccc([N+](=O)[O-])s1	8	94*	41	0	-1
CCC1(C)Cc2ccccc2-c2c1c(=O)n(Cc1ccccc1)c1nnnn21 (stereo unspecified)	-4	15	21	6	135*
Cc1[nH]c2ccccc2c1CCO	-1	-9	-6	-7	-4
Cc1ccc([N+](=O)[O-])cc1NC(=O)CN(C(=O)c1ccc(Cl)cc1)C1CCCCC1	16	6	15	14	-17
CCCOc1ccc(C(=O)NNC(=S)NC(=O)CC)cc1	85*	71	47	-2	24
O=C1NN(c2ccccc2)C(=O)/C1=C/c1ccc(-c2ccc(Cl)c(C(=O)O)c2)o1	-34	.	.	2	.
Cc1ccc(Cc2cnc(N3C(=N)SC(C)C3=O)s2)cc1 (stereo unspecified)	82*	8	10	-1	43
CCOc1ccc(CCN2C(=O)C(=O)N([C@@H](CC(C)C)CN3CCC[C@H]3CN3C(=O)C(=O)NC[C@@H]3CC(C)C)C[C@@H]2Cc2ccc(O)cc2)cc1	.	.	.	-3	.
CC(=O)Nc1ccc(NC(=S)Nc2ccccc2)cc1	-2	-1	24	0	-5
O=C(NCc1ccccc1)C1c2ccccc2OCC(=O)N1Cc1ccccc1 (stereo unspecified)	.	.	.	1	.
O=C(C(Cl)Cl)N1c2ccccc2OCC1c1ccccc1 (stereo unspecified)	-6	76*	28	15	12
CC1(C(=O)NS(=O)(=O)c2cccc(Cl)c2)CCN1C(=O)C1(c2ccc(Cl)cc2)CC1 (stereo unspecified)	.	.	.	1	.
SMILES	Calb FLC	Beta cell apopt	Mdm2 MdmX PPI	MPTP block	CSC inhib
O=C(N/N=C/c1cccc(O)c1)c1ccc(COc2ccccc2Br)cc1	-1	-4	24	5	87*
Brc1ccc(CSc2nnc(-c3cnccn3)n2Cc2ccco2)cc1	99*	-9	12	-1	24
COc1ccc(NS(=O)(=O)c2cccc(C(=O)N/N=C(\C)c3ccc(-n4ccnc4)cc3)c2)cc1	4	2	8	-2	95*
Cc1cccc(CNc2ccc(S(=O)(=O)N3CCCCC3)cc2)c1	.	101*	11	0	.
C=CCc1cccc2cc(C(=O)NNC(=O)CC#N)c(=O)oc12	6	-5	28	2	2
c1ccc(-c2csc3ncnc(-n4cnc5ccccc54)c23)cc1	3	.	-4	0	4
CC1C(=O)N(Cc2cn(Cc3ccco3)nn2)CCS(=O)(=O)N1Cc1ccc(-c2ccc(F)cc2Cl)cc1 (stereo unspecified)	.	.	.	-1	.
Cc1cc(C(=O)CN2C(=O)C3CC=CCC3C2=O)c(C)n1-c1ccccc1 (stereo unspecified)	-1	2	0	4	-4
Cc1nc2ccccc2c(=O)n1/N=C/c1c(O)ccc2ccccc12	53	85*	31	-1	2
Cc1ccn2c(NC3CCCCC3)c(-c3cccc(-c4cccc(Cl)c4)c3)nc2c1	-10	-1	44	7	102*
O=C(NC(Cc1c[nH]c2ccccc12)C(=O)O)c1cccs1 (stereo unspecified)	9	-1	3	0	11
Cc1ccccc1C(=O)NNC(=S)NC(=O)c1ccccc1	98*	11	28	49	-6
Cc1ccc(NNC(=O)c2ccno2)cc1Cl	0	99*	-4	2	97*
CC(=O)Nc1ccc(S(=O)(=O)NCc2cc(=O)n(C)c(=O)n2C)cc1	-5	-4	14	0	-5
CC(=O)c1c(O)cc(O)cc1CC(=O)O	13	4	8	4	-4
CCC1NC(=O)c2ccccc2N1c1cccc(Cl)c1 (stereo unspecified)	34	7	21	13	-3
Cc1cc(=O)n(Cc2ccccc2)c(O)c1C#N	9	-1	-12	0	5
Cc1ccc(S(=O)(=O)N2[C@H](CC(=O)c3ccc(F)cc3)OC[C@@H]2C(C)C)cc1	.	.	.	0	.
COc1ccccc1NC(=O)NNC(=O)c1cc2ccccc2cc1O	86*	-3	10	6	17
O=C(N/N=C/c1cc(Br)c(O)c(Br)c1O)c1ccc2c(c1)OCCO2	-24	91*	29	-2	50
COc1ncnc2c1ncn2CCCN1CCN(c2ccccn2)CC1	.	.	.	-1	.
Cc1cccc(-c2nnc(NC(=O)c3ccc(Cl)cc3)o2)c1	?	-1	44	-32	89*
CCOC(=O)c1c(CSc2ccccc2)oc2ccc(O)cc12	?	-4	-5	29	23
CCC1=NN(C(=O)c2ccccc2O)C(O)(c2ccccc2)C1 (stereo unspecified)	107*	87*	41	4	79*
CC(=O)c1ccc(NS(=O)(=O)c2cc(-c3cnc(C4CC4)o3)ccc2C)cc1	-5	.	44	0	.
Cc1nc2ccccc2n1/N=C/c1ccc([N+](=O)[O-])s1	25	109*	34	-6	47
Cc1c(Cl)ccc(S(=O)(=O)Nc2cccnc2)c1Cl	77*	-4	9	0	-1
C=CCn1c(O)c(N=NC(=S)Nc2ccc(OC)cc2)c2ccccc21	108*	12	.	3	26
Cc1onc(-c2c(F)cccc2Cl)c1C(=O)NNC(=O)C1CCN(Cc2ccccc2)CC1	92*	-4	-22	-2	-1
